Measurements as given in ChEMBL document CHEMBL1961873, “Compounds: GSK PKIS; Assays: Nanosyn kinase panel” (2012).
Values joined by “and” are separate entries in the source; they are usually repeats but may differ in a detail not shown here. Identical values can stand only once.

Key:
[1] = molecular target: Tyrosine-protein kinase receptor UFO (Homo sapiens) (UniProt P30530); conditions: at 1 µM
[2] = molecular target: Tyrosine-protein kinase Blk (Homo sapiens) (UniProt P51451); conditions: at 0.1 µM
[3] = molecular target: Tyrosine-protein kinase Blk (Homo sapiens) (UniProt P51451); conditions: at 1 µM
[4] = molecular target: T1, Cytoplasmic tyrosine-protein kinase BMX (Homo sapiens) (UniProt P51813); conditions: at 0.1 µM
T1 sequence (whole entry): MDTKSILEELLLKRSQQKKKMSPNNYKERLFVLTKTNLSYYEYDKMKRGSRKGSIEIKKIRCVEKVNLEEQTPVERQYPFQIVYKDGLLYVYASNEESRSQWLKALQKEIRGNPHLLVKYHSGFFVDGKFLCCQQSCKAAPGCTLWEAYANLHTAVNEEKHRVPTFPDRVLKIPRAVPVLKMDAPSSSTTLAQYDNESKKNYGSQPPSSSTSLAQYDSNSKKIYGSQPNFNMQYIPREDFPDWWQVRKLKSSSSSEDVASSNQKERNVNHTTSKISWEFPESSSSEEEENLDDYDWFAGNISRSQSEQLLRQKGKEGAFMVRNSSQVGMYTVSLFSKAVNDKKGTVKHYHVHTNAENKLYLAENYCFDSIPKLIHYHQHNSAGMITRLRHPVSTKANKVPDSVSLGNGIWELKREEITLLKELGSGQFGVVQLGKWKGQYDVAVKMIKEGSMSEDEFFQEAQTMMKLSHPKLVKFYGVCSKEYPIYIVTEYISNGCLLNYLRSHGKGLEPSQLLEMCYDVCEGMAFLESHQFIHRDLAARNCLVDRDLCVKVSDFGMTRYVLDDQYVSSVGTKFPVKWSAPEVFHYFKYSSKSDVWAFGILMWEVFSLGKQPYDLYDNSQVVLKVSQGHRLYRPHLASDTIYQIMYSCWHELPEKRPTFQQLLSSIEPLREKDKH

[5] = molecular target: T1, Cytoplasmic tyrosine-protein kinase BMX (Homo sapiens); conditions: at 1 µM
[6] = molecular target: Protein-tyrosine kinase 6 (Homo sapiens) (UniProt Q13882); conditions: at 0.1 µM
[7] = molecular target: Protein-tyrosine kinase 6 (Homo sapiens) (UniProt Q13882); conditions: at 1 µM
[8] = molecular target: Tyrosine-protein kinase BTK (Homo sapiens) (UniProt Q06187); conditions: at 0.1 µM
[9] = molecular target: Tyrosine-protein kinase BTK (Homo sapiens) (UniProt Q06187); conditions: at 1 µM
[10] = molecular target: Tyrosine-protein kinase CSK (Homo sapiens) (UniProt P41240); conditions: at 0.1 µM
[11] = molecular target: Tyrosine-protein kinase CSK (Homo sapiens) (UniProt P41240); conditions: at 1 µM
[12] = molecular target: T2, Discoidin domain-containing receptor 2 (Homo sapiens) (UniProt Q16832); conditions: at 0.1 µM
T2 sequence (whole entry): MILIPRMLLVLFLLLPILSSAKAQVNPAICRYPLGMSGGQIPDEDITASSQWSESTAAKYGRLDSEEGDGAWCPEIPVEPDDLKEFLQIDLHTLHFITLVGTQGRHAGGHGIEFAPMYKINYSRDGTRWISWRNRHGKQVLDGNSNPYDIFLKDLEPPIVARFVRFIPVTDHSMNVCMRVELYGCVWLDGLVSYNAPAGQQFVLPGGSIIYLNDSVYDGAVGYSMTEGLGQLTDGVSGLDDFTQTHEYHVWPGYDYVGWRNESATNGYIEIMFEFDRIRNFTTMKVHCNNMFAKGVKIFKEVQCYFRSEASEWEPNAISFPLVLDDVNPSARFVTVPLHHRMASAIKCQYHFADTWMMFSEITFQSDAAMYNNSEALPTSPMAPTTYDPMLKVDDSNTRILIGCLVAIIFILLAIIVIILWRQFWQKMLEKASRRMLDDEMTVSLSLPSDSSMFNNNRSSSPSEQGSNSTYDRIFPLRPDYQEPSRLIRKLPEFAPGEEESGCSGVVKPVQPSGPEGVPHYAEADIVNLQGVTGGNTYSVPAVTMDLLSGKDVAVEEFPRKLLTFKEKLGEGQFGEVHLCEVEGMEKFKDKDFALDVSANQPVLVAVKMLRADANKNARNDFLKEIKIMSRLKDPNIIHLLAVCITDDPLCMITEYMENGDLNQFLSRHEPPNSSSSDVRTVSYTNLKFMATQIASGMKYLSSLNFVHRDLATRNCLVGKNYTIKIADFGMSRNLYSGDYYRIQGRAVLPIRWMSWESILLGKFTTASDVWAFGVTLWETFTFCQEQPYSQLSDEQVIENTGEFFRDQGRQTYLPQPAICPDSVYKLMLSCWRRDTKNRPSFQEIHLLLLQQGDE

[13] = molecular target: T2, Discoidin domain-containing receptor 2 (Homo sapiens); conditions: at 1 µM
[14] = molecular target: Epidermal growth factor receptor (Homo sapiens) (UniProt P00533); conditions: at 0.1 µM
[15] = molecular target: Epidermal growth factor receptor (Homo sapiens) (UniProt P00533); conditions: at 1 µM
[16] = system: Epidermal growth factor receptor (Homo sapiens), P00533 [L858R]; conditions: at 0.1 µM
[17] = system: Epidermal growth factor receptor (Homo sapiens), P00533 [L858R]; conditions: at 1 µM
[18] = system: Epidermal growth factor receptor (Homo sapiens), P00533 [L861Q]; conditions: at 0.1 µM
[19] = system: Epidermal growth factor receptor (Homo sapiens), P00533 [L861Q]; conditions: at 1 µM
[20] = system: Epidermal growth factor receptor (Homo sapiens), P00533 [T790M]; conditions: at 0.1 µM

Sequence of Epidermal growth factor receptor (Homo sapiens), P00533 [L858R] (P00533 whole entry L858R): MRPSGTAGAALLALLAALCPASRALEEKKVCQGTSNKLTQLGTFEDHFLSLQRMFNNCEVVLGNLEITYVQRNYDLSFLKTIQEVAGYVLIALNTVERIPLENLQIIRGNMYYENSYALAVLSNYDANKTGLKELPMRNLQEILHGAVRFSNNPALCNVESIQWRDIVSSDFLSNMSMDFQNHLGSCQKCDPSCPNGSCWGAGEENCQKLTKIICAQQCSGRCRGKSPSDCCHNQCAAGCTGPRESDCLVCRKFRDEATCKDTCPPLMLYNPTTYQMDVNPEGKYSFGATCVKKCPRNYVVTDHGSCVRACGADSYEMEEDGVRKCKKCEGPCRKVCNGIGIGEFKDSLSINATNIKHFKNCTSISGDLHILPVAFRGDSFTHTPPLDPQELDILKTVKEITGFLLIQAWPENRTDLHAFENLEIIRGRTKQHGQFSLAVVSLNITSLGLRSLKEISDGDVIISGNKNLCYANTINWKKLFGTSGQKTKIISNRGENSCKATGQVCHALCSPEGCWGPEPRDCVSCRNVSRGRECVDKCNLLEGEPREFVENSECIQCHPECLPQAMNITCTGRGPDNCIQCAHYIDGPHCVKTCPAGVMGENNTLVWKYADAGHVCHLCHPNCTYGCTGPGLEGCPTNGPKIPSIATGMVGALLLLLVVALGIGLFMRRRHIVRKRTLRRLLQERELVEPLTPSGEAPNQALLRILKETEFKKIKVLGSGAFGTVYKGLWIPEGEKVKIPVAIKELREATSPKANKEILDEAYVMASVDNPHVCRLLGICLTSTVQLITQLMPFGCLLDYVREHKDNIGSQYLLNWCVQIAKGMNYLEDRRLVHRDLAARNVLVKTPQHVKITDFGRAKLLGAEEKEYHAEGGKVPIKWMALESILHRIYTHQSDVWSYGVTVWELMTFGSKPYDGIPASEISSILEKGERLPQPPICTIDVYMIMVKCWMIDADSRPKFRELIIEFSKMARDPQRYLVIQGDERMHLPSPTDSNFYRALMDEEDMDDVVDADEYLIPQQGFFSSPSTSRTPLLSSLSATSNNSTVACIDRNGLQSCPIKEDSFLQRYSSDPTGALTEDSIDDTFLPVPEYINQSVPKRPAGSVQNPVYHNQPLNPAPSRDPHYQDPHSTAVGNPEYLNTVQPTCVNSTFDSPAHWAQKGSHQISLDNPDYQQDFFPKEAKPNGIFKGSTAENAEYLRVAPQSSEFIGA
Sequence of Tyrosine-protein kinase BTK (Homo sapiens) (Q06187 whole entry): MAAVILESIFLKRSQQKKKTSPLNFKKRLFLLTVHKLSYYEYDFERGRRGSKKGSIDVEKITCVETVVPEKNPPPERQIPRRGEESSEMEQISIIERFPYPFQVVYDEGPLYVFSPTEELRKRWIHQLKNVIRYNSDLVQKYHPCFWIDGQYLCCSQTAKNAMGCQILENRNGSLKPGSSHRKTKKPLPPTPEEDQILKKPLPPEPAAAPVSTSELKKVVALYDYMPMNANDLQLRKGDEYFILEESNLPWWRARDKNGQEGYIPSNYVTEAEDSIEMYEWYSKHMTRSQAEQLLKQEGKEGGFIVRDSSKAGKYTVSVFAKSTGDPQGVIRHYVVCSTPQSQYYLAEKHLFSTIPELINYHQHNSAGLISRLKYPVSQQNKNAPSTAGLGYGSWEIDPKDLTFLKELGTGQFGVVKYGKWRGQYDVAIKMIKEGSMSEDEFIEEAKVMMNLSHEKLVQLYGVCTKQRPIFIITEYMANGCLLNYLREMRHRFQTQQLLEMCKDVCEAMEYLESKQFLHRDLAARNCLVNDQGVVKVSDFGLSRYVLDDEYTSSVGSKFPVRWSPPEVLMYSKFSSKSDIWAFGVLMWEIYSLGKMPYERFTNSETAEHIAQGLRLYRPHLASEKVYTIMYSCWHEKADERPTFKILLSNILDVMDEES
Sequence of Tyrosine-protein kinase Blk (Homo sapiens) (P51451 2-505 limits assumed): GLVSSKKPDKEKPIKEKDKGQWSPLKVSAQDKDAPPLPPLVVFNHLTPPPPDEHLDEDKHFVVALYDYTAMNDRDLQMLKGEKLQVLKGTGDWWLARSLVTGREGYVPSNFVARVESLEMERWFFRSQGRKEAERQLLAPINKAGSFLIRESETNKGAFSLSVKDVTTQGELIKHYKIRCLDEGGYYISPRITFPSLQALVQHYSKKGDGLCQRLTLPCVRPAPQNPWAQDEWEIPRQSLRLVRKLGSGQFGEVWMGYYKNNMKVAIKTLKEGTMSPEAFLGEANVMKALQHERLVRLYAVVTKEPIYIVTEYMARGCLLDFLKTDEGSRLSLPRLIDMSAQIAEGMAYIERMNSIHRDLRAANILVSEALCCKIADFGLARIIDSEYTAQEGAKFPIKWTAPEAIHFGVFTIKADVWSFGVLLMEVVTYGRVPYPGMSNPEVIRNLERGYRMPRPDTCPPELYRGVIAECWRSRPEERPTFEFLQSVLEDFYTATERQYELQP
Sequence of Protein-tyrosine kinase 6 (Homo sapiens) (Q13882 whole entry, looked up): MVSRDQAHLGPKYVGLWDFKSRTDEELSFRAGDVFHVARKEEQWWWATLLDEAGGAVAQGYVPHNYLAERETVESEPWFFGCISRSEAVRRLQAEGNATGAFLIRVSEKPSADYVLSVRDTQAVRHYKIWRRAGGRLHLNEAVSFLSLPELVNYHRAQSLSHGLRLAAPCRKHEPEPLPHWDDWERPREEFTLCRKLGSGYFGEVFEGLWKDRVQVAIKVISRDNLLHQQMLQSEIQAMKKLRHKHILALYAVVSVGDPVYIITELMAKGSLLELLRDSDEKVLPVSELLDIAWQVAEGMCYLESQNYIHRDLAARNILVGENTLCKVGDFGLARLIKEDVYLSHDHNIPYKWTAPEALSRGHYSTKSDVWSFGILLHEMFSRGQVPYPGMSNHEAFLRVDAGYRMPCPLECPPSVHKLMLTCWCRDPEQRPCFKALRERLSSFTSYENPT
Sequence of Tyrosine-protein kinase CSK (Homo sapiens) (P41240 2-450 limits assumed): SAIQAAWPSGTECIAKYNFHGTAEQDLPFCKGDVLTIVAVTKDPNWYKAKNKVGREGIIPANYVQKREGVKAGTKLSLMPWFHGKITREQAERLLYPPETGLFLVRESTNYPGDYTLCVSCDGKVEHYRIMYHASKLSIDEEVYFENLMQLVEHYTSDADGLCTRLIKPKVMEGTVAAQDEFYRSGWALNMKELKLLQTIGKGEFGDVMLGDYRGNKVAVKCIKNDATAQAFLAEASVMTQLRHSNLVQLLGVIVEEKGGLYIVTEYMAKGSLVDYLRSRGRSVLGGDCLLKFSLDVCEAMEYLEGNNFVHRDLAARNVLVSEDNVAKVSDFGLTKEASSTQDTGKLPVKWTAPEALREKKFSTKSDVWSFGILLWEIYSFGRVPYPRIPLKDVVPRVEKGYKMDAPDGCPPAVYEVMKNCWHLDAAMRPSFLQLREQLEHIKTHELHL
Sequence of Epidermal growth factor receptor (Homo sapiens), P00533 [L861Q] (P00533 whole entry L861Q): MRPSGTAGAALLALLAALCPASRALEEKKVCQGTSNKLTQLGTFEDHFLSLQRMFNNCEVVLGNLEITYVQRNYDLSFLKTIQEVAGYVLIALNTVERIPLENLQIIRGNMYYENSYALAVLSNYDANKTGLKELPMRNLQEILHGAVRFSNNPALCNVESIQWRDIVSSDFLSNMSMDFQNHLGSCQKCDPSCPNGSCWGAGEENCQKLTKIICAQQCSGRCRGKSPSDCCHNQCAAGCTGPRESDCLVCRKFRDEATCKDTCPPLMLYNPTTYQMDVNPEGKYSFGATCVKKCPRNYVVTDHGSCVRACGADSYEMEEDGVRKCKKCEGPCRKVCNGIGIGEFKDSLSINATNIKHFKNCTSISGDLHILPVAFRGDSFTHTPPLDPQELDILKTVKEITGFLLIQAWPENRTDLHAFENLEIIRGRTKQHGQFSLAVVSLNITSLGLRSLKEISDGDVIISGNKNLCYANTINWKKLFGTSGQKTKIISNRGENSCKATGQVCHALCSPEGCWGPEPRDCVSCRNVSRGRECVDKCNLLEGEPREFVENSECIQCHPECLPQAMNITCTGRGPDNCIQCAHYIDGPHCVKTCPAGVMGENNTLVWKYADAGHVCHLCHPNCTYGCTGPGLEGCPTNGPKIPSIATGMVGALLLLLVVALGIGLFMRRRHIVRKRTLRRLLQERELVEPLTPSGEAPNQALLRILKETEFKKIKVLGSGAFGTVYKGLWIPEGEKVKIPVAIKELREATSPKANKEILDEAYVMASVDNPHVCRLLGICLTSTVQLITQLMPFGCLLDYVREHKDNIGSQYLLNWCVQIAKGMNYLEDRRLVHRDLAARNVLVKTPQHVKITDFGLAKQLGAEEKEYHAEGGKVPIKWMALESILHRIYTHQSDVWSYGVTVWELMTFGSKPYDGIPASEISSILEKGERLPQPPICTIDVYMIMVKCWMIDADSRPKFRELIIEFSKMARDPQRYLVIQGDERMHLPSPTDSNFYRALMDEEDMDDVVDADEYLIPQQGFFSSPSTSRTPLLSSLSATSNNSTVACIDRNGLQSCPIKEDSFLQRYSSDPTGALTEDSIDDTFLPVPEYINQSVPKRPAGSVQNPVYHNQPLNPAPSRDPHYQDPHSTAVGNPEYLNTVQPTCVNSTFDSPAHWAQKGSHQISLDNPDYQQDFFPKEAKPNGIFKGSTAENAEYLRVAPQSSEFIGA

SMILES	inhibition [1]	inhibition [2]	inhibition [3]	inhibition [4]	inhibition [5]	inhibition [6]	inhibition [7]	inhibition [8]	inhibition [9]	inhibition [10]	inhibition [11]	inhibition [12]	inhibition [13]	inhibition [14]	inhibition [15]	inhibition [16]	inhibition [17]	inhibition [18]	inhibition [19]	inhibition [20]
CCS(=O)(=O)c1ccc(OC)c(Nc2ncc(-c3cccc(C(C)=O)c3)o2)c1	-3.61%	4.6%	35.6%	-2.05%	15.7%	4.59%	18.7%	2.71%	8.89%	2.68%	10.1%	3.31%	17.9%	4.92%	9.23%	5.11%	16.6%	5.35%	5.8%	1.86%
Cc1nnc(-c2cccc(-c3ccc(C(=O)NCC4CC4)cc3)c2)o1	-8.4%	3.6%	1.41%	-0.51%	5.89%	6.64%	7.36%	0.03%	1.05%	7.99%	7.37%	2.21%	3.42%	1.17%	3.25%	2.9%	6.91%	3.75%	5.65%	3.93%
CC1=C(C(=O)Nc2ccc3[nH]nc(C)c3c2)C(c2ccc(C(F)(F)F)cc2)CC(=O)N1 (stereo not given)	-6.56%	3.36%	17%	-2.44%	4.58%	3.23%	23.5%	1.29%	2.32%	1.88%	5.65%	3.33%	1.65%	2.76%	5.52%	4.19%	1.96%	1.79%	1.92%	2.05%
c1cnn2ncc(-c3ccnc(NCCCN4CCOCC4)n3)c2c1	-4.37%	1.7%	2.58%	-0.07%	2.01%	2.34%	3.25%	-1.19%	-2.44%	5.75%	1.9%	2.03%	1.44%	-0.42%	0.23%	3.41%	1.28%	1.28%	0.79%	0.73%
Cc1cc(O)cc(C)c1/C=C/c1cncc(C(N)=O)c1	-0.54%	3.77%	23%	5.58%	37.5%	22.2%	72.8%	-0.17%	2.64%	4.27%	25.5%	2.69%	9.65%	6.97%	11.2%	3.98%	18.9%	3.84%	5.76%	1.27%
NS(=O)(=O)c1cccc(N/C=C2\C(=O)Nc3ccccc32)c1	-2.91%	2.39%	8.59%	2.23%	5.84%	3.79%	5.69%	0.73%	-0.4%	3.86%	-0.23%	4.35%	6%	5.8%	9.72%	2.03%	3.12%	2.12%	2.32%	2.62%
O=C1Nc2ccccc2/C1=C1\CCc2cc(O)ccc21	1.9%	4.37%	22%	0.61%	7.52%	5%	4.05%	-0.87%	0.47%	5.49%	4.47%	2.06%	3.76%	0.24%	1.05%	1.94%	2.87%	2.16%	-0.57%	1.76%
CS(=O)(=O)CCNCc1ccc(-c2ccc3ncnc(Nc4ccc(OCc5cccc(C(F)(F)F)c5)cc4)c3c2)o1	-5.12%	2.51%	6.32%	3.21%	6.44%	2.67%	3.19%	-2.4%	0.46%	2.05%	3.02%	0.91%	2.9%	15.5%	58.8%	6.17%	26.7%	14.4%	34.4%	0.24%
Nc1nccc(-c2c(-c3ccc(F)cc3)ncn2C2CCNCC2)n1	8.06% and 1.45%	-1.45% and 0.8%	-0.17% and 2.22%	1.14% and -5.53%	-1.15% and 0.2%	-3.88% and 1.44%	2.01% and 4.41%	-0.49% and -0.93%	-0.59% and 0.22%	-4.42% and 4.09%	-3.76% and 3.13%	-1.68% and 1.35%	0.32%	-0.4% and 2.01%	5.66% and 6.46%	-0.59% and 2.85%	6.1% and 10.9%	-3.23% and 1.91%	1.42% and 4.42%	-2.84% and -2.65%
COc1cc(Nc2ncc(-c3ccccc3)o2)cc(OC)c1	-6.19%	4.37%	20.1%	3.71%	6.51%	0.81%	7.86%	-1.03%	0.87%	3.66%	4.79%	4.48%	7.93%	3.35%	5.26%	0.1%	1.99%	3.52%	5.17%	1.76%
CS(=O)(=O)CCNCc1ccc(-c2ccc3ncnc(Nc4ccc(OCc5ccccc5)cc4)c3c2)o1	-1.88%	3.85%	14.1%	3.59%	8.85%	2.05%	13.7%	0.51%	6.4%	5.85%	9.28%	1.74%	2.07%	83.8%	94.1%	31.4%	71.2%	33%	55.7%	4.15%
CS(=O)(=O)CCNCc1ccoc1-c1ccc2ncnc(Nc3ccc(OCc4ccccc4)cc3)c2c1	1.55%	0.99%	7.84%	1.55%	3.4%	1.71%	8.3%	0.01%	0.8%	2.96%	4.64%	5.97%	7.08%	66.8%	86.2%	14.5%	51.2%	25.4%	42.1%	0.03%
Nc1nonc1-c1nc2cnccc2n1C1CC1	0.16% and -1.32%	2.66% and -2.38%	4.59% and -2.3%	6.52% and -2.61%	4.75% and 2.31%	5.31% and 2.92%	3.69% and 2.66%	1.67% and -4.68%	1.98% and -4.91%	3.81% and 3.48%	2.08% and 1.45%	1.46% and 1.25%	2.24% and 0.96%	1.3% and -3.46%	4.4% and -3.77%	1.41% and 2.54%	0.67% and 3.32%	4% and 2.76%	-0.36% and -1.27%	1.58% and 0.88%
